Marburg entry inh – qHTS for inhibitors of binding or entry into cells for Marburg Virus. 1.8% of 300,000 active. AID 540276, 2011. Potency, µM (titrated, usually from 37.8 µM), for the others: at the highest dose activity change, negative = inhibition, hits mostly inhibitors. Marburg virus pseudotyped entry inhibition, cell reporter; calls by dose curve; tested in HEK293 cells
LASV entry inh – qHTS for Inhibitors of binding or entry into cells for Lassa Virus; Potency, µM (titrated, usually from 37.9 µM), for inactives: at the highest dose activity change, negative = inhibition, usual class: inhibitors; AID 540256, 2011; 1.2% of 300,000 active; Lassa virus pseudotype entry inhibition, cell reporter; calls by dose curve; tested in HEK293 cells; note: nearly all actives have a fitted effect of over 50% in size
AMA1 RON2 block – qHTS for Inhibitors of AMA1-RON; Towards Development of Antimalarial Drug Lead: Primary Screen. 0.2% of 360,000 active. Plasmodium falciparum AMA1 (3D7) - RON2 peptide interaction. AlphaScreen AMA1-biotinylated RON2 peptide binding. Potency, µM (highest dose often 58.2 µM), for inactives: at the top dose activity change, negative = inhibition, actives largely listed as inhibitors;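 note: 0% = vehicle wells and -100% = peptide control; nearly all actives have a fitted effect of over 45% in size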
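AMA1 (3D7) with his tag at 25 nM final met compounds first, then biotinylated RON2 peptide at 25 nM; detection used donor plus acceptor beads, 10 µg/mL apiece, read by AlphaScreen after 30 min at room temperature.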
AmpC detergent – qHTS Inhibitors of AmpC Beta-Lactamase (assay with detergent); P00811; AmpC hydrolysis of nitrocefin, absorbance 480 nm, 0.01% Triton; Potency, µM (top dose mostly 114 µM), for inactives: at the top dose activity change, negative = inhibition, most hits filed as inhibitors; 0.041% of 370,000 active; AID 485294, 2010;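 note: 0% = no-compound wells and -100% = no-enzyme wells; nearly all actives have a fitted effect of over 25% in size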
Target sequence (P00811 whole entry, looked up): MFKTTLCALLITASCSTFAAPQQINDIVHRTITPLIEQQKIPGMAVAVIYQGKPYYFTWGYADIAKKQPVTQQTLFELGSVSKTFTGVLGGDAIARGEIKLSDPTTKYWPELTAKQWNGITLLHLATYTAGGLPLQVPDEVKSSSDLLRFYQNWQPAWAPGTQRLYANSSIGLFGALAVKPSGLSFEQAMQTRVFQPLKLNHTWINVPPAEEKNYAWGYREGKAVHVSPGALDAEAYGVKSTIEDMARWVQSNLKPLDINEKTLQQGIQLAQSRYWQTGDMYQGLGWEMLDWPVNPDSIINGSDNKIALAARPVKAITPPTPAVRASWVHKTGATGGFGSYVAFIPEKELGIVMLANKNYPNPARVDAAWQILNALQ
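AmpC (5.3 nM in the dispensed reagent) in 20 mM phosphate pH 7.0 with 0.01% (detergent screen) or 0.0001% Triton X-100 was preincubated with compounds for 15 min at room temperature. Nitrocefin was then added from an 800 uM solution, and hydrolysis was followed at 480 nm.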
AmpC inh no detg – qHTS Inhibitors of AmpC Beta-Lactamase (assay without detergent). AmpC nitrocefin hydrolysis, absorbance 480 nm, 0.0001% Triton. Potency, µM (top dose mostly 57.1 µM), without a hit: at the highest dose activity change, negative = inhibition, hits mostly inhibitors. P00811. 0.52% of 330,000 active. AID 485341, 2010;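 note: plate controls were no compound for no effect and no enzyme for full effect; nearly all actives have a fitted effect of over 20% in size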
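20 mM phosphate pH 7.0 + 0.01% (detergent screen) or 0.0001% Triton X-100; 5.3 nM AmpC reagent; cpd preinc 15 min RT; nitrocefin (800 uM stock) to start; A480 q20 s × 4 min; Activity was normalised to no-enzyme and no-compound control wells.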
Starred values were filed as active, the others as inactive; ? = inconclusive; · = no result given; ! = repeats disagree; [ ] = remark or other dose. Rows were chosen to be rich in hits. Some 2.3% of all compounds tested hit in one or more screens of this group. Unless noted, calls come from the whole dose curve; as a rule, active = well fitted curve in the direction sought with a large enough effect; inconclusive = small, poorly fitted or top-dose-only effect, or another doubt; inactive = no such curve, though single readings can be large; an effect the other way counts as inactive or inconclusive. Unless noted, % is set by controls: 0 for no effect and ±100 for the full control effect; potency is the fitted concentration of half-maximal effect.

SMILES	Marburg entry inh	LASV entry inh	AMA1 RON2 block	AmpC detergent	AmpC inh no detg
Cc1ccc(CNC(=O)C2CCN(S(=O)(=O)c3cc(-c4noc(C)n4)ccc3C)CC2)cc1	·	-23.2%[46.1 µM]	·	4.6%	·
CCCCn1c(=O)[nH]c(=O)c2c1nc(-c1ccccc1F)n2Cc1ccccc1OC	?	11.2µM*	-19.1%	-0.5%	-0.3%
N#CC1=C(SCC(=O)c2ccc(Br)cc2)NC2=C(C(=O)CCC2)C1c1ccco1 (configuration not stated)	8.91µM*	?	-5.3%	?	-24.1%
O=C(NCCCN1CCc2ccccc2C1)C1CCN(c2nnc(-n3cccc3)s2)CC1	14.6µM*	6.0%	-3.6%	?	164.7%
COc1ccc2c(c1)C1(Nc3ccccc3-c3nc4ccccc4n31)C(=O)N2 (configuration not stated)	-14.3%	9.1%	-3.7%	-10.0%	20µM*
COC(=O)CC=C1c2ccccc2C[C@H](OC)[C@@H]1C	-1.1%[14.2 µM]	·	·	·	·
Cc1cc2cc(C(c3nnnn3C3CCCC3)N(Cc3cccnc3)Cc3ccco3)c(=O)[nH]c2cc1C (configuration not stated)	4.11µM*	?	23.1%	-8.5%	-12.1%
COc1ccc(C2=C(N3CCN(c4cc(C)ccc4C)CC3)c3ccccc3C2=O)cc1	0.1%[46.1 µM]	4.0%[46.1 µM]	·	10.8%	·
C#CCn1c(=NC(=O)c2ccc(Br)s2)sc2cccc(OC)c21	·	·	-5.1%	?	1.41µM*
COC(=O)c1ccccc1NC(=O)CSc1c2c(nc3ccc(Cl)cc13)CCCC2	-0.2%[46.1 µM]	0.2%[46.1 µM]	·	-0.2%	·
CCCC1=Nc2cc(C(=O)NCCCOCC)ccc2Sc2ccccc21	1.58µM*	-41.5%	-3.5%	?	125.5%
Cc1nc(-c2cccc(NC(=O)C(C)Oc3ccccc3)c2)cs1 (configuration not stated)	-2.0%	8.91µM*	-27.1%	4.8%	-8.8%
CNC(=O)c1cc(-c2ccc(F)cc2)cc(-c2ccc(S(=O)(=O)N3CCCC3)cc2)c1N	·	8.88µM*	·	·	·
CC(C)(C)c1ccc(S(=O)(=O)/C=C\C#N)cc1	2.51µM*	·	·	·	·
O=c1[nH][nH]c2cc(=O)n(-c3cccc(C(F)(F)F)c3)nc12	·	·	57.2%	2.3%	20µM*
Cc1cc(NC(=O)C(C)SCC(=O)N(Cc2ccccc2)c2ccccc2)no1 (configuration not stated)	3.55µM*	?	-5.5%	-2.8%	-2.3%
SC(COCc1ccccc1)CN1CCN(Cc2ccc3c(c2)OCO3)CC1 (configuration not stated)	-7.1%[46.1 µM]	-21.0%[46.1 µM]	25.1µM*	-4.2%	30.2%
CCC1=Nc2cc(C(=O)NC3CCCC3)ccc2Sc2ccc(Br)cc21	?	?	·	-2.6%	·
Cc1cc(C)cc(NS(=O)(=O)c2ccc(NC(=S)NC(=O)c3ccc(Br)o3)cc2)c1	15.8µM*	-22.2%	12.5%	-4.9%	-32.2%
S=c1[nH]nc(-c2ccccc2)n1/N=C/c1ccc(-c2ccccc2Cl)o1	0.708µM*	0.82µM*	63.8%	-16.5%	-41.6%
Nc1[nH]n2c(=O)cc(-c3ccccc3)nc2c1N=Nc1ccc(S(N)(=O)=O)cc1	4.9%[46.1 µM]	-1.8%	35.2%	-1.7%	-5.6%
CC(C)(C)c1ccc(C(=O)NCCOc2ccccc2)cc1	1.58µM*	?	-3.6%	-6.1%	-48.9%
COC(=O)[C@@]1(C=C2c3ccc(OC)cc3[C@@H](OC)[C@@H]2C)[C@@H]2C=CC[C@@H]21	-11.0%[14.2 µM]	·	·	·	·
Cc1ccc(C)n1Cc1ccc(C(=O)O)cc1	9.2µM*	-4.2%	?	-16.2%	-23.8%
COc1ccc(NC(=O)CN2C(=O)CSc3ccc(S(=O)(=O)N(C)C)cc32)cc1OC	·	7.0%[46.1 µM]	·	5.5%	·
SMILES	Marburg entry inh	LASV entry inh	AMA1 RON2 block	AmpC detergent	AmpC inh no detg
N#Cc1ccc(C(=O)NNC(=O)c2cccc(S(=O)(=O)N3CCOCC3)c2)cc1	22.6%	-1.2%	10.9%	·	-34.0%
CC1CCN(C2=C(NS(=O)(=O)c3ccc(Cl)cc3)C(=O)c3ccccc3C2=O)CC1	-32.4%	6.5%[46.1 µM]	?	-1.3%	?
COc1ccccc1NC(=O)c1ccccc1-c1nc(-c2ccccc2OC)no1	11.6µM*	?	-4.2%	-0.1%	40.6%
O=C1CSC(c2ccc([N+](=O)[O-])cc2)N1Cc1ccccc1 (configuration not stated)	·	·	0.0%	-9.0%	-0.6%
Cc1cc(C(=O)CN2C(=O)c3ccccc3S2(=O)=O)c(C)n1CC1CCCO1 (configuration not stated)	0.58µM*	0.461µM*	-1.7%	-7.8%	16.9%
COc1ccc(-n2c(SCc3ccccc3F)nc3c([nH]c4ccccc43)c2=O)cc1OC	·	?	·	-8.8%	·
O=c1cc(-c2ccco2)oc2c1ccc1ccccc12	9.5%	?	-0.3%	2.5%	2.9%
O=c1cc(-c2ccccc2)oc2ccc(Cl)cc12	-5.5%	?	25.2%	·	·
Cc1[nH]c2ccccc2c1/C=N/NC(=O)C1CC1(c1ccccc1)c1ccccc1 (configuration not stated)	?	?	-16.8%	0.1%	11.2µM*
Cc1ccc2c(c1)-c1nc3ccccc3cc1C2=NC1CCCCC1	?	?	-8.5%	-0.6%	-15.8%
O=[N+]([O-])c1ccccc1/C=C/C=N/N1CCCCC1	?	?	10µM*	-2.5%	-14.4%
OC(CNCc1ccccc1)c1ccc(Cl)cc1 (configuration not stated)	?	18.7%[46.1 µM]	-4.4%	·	·
COc1ccc(-c2nc3ccccc3s2)cc1O	7.08µM*	7.08µM*	11.6%	-0.1%	-1.0%
O=C1S/C(=C\C=C\c2ccco2)C(=O)N1c1ccc(O)cc1	20.6µM*	?	0.7%[11.6 µM]	-3.2%	31.6µM*
C[C@H]1CCC[C@@H](O)CCC/C=C/c2cc(O)cc(O)c2C(=O)O1	?	-49.9%[14.3 µM]	8.3%	-18.8%	-32.7%
CCC=CC[C@@]1(C(=O)OC)C=C[C@@H](C)[C@H](c2ccccc2Br)N1C(=O)C(F)(F)F	-0.7%[14.2 µM]	·	·	·	·
CC(=O)C1=C(C)N(Cc2ccccc2)C(=O)NC1c1ccc(Br)cc1 (configuration not stated)	-4.3%[14.2 µM]	15.6%[14.3 µM]	·	·	·
Cc1cc(/C=N/Nc2nc(N3CCOCC3)nc(N3CCOCC3)n2)c(C)n1-c1ccccc1	?	?	23.7%	-7.5%	173.1%
NC(=O)C1=CC2C3C=CC2(O)C(=O)OC3O1 (configuration not stated)	?	7.08µM*	9.9%	·	·
CC(C)c1ccc(NC(=O)CCNS(=O)(=O)c2ccc3c(c2)oc(=O)n3C)cc1	3.9%[46.1 µM]	?	·	7.8%	·
CCCCCc1cc(=O)oc2c(C(CCN(CC)CC)c3ccc(N(C)C)cc3)c(OC)cc(OC)c12 (configuration not stated)	·	·	25.1µM*	7.6%	205.7%
O=[N+]([O-])c1ccccc1/C=C\C=N\N1CCN(c2ccccc2)CC1	·	·	?	6.8%	-11.6%
Cn1cc(CN2CCCC(CO)(Cc3ccccc3)C2)c2ccccc21 (configuration not stated)	1µM*	?	-6.3%	-6.1%	23.0%
Cn1nnc2c(N3CCN(c4ccccc4Cl)CC3)ncnc21	·	9.9%[46.1 µM]	·	-3.9%	·
CCOc1ccccc1-c1cc(C(=O)N/N=C/c2ccc(O)c(OC)c2)c2ccccc2n1	?	7.08µM*	2.0%	-1.0%	-14.4%
COc1ccc(N(CC(=O)NCCSc2ccccn2)S(C)(=O)=O)cc1	9.3%	-9.8%	22.1%	-7.3%	-1.0%
